# Assay outcomes from PubChem.
# Nrf2 block: Nrf2 qHTS screen for inhibitors; A549 ARE-Fluc reporter, luciferase luminescence, 18-24 h; Potency, µM (top dose mostly 46 µM), for the others: top-dose activity change, negative = inhibition, usual class: inhibitors; hit rate 2.1% among 360,000; AID 504444, 2011; also: potency is read from the fitted curve at half-maximal effect; nearly all actives have a fitted effect of over 60% in size
#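 A549 ARE_Fluc cells, 5000/well, 5% FBS OPTI-MEM; compounds in dose-response, 18-24 h at 37 °C/5% CO2; CellTiter-Fluor viability read (Ex 405/Em 525), then BugLite luciferase luminescence = Nrf2 activity.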
# PI4K2A block: qHTS for small molecular inhibitors of PI4K2A; hit rate 0.13% among 420,000; purified PI4K2A, ADP-Glo luminescence, 1 h; active compounds read low; Phosphatidylinositol 4-kinase type 2-alpha (Homo sapiens), Q9BTU6; activity change, negative = inhibition, % at 76.9 µM; in the data active = activity change below about -50%; inconclusive = mostly about -30% to -49%;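 also: -100% = wells without enzyme as full effect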
# Target sequence (Q9BTU6 whole entry, looked up): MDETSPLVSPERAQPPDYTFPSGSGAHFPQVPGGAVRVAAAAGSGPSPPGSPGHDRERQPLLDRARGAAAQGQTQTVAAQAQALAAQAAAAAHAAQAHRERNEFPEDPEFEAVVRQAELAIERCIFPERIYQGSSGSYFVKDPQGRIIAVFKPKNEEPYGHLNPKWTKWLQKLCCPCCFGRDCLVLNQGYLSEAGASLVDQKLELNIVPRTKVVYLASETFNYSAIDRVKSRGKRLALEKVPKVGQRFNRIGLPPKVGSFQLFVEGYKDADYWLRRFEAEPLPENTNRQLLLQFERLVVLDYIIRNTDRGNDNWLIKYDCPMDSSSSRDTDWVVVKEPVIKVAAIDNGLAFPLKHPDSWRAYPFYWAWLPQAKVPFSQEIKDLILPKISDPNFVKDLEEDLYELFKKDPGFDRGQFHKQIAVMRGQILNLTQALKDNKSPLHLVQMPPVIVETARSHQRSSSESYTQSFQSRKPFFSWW
#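 In this quantitative HTS, ADP production by PI4K2A was quantified luminescently after 1 h at ambient temperature; 100 microM adenosine served as plate-quality control.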
# A549 tox: Nrf2 qHTS screen for inhibitors: counterscreen for cytotoxicity; A549 ARE-Fluc cells, CellTiter-Fluor viability, 18-24 h; Potency, µM (titrated, usually from 46 µM), inactives show at the highest dose activity change, negative = cytotoxicity, hits mostly inhibitors; hit rate 0.16% among 390,000; also: potency is read from the fitted curve at half-maximal effect
#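 A549 ARE-Fluc cells in 5% FBS OPTI-MEM, 5000 cells/well, rested 2 h then exposed to compounds in concentration-response for 18-24 h at 37 °C. Viability by CellTiter-Fluor fluorescence (Ex 405/Em 525) after 30 min; luciferase luminescence (BugLite, 15 min, RT) read afterwards.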
# Giardia killer: Small Molecules that selectively kill Giardia lamblia: qHTS; Giardia lamblia trophozoite viability; activity change, % at 7.66 µM, hits read low; hit rate 0.15% among 340,000; in the data active = activity change below about -80%; inconclusive = between about -30% and that limit;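 also: parasites exposed to compound for two days anaerobically before the ATP read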
#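 Each well holds 100 Giardia trophozoites and compound. After two days (48 hrs) at 37 deg C in anaerobic conditions, ATP is quantified by luminescence.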
# KB-3-1 cytotox: qHTS assay for MDR1-selective chemotherapeutics: Primary screen using the parental adenocarcinoma cell KB-3-1 | KB-3-1 viability, CellTiter-Glo ATP luminescence, 72 h | Potency, µM (highest dose often 46.1 µM), actives largely listed as cytotoxic | hit rate 1.4% among 400,000; also: potency is read from the fitted curve at half-maximal effect; nearly all actives have a fitted effect of over 60% in size
#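 KB-3-1 parental drug-naive adenocarcinoma cells in DMEM/10% FBS, incubated 72 h at 37 C with pin-transferred compounds across a concentration series. Viability by CellTiter-Glo luminescence; concentration-response curves fitted after normalization.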
# KB-V1 cytotox: qHTS assay for MDR1-selective chemotherapeutics: Primary screen using the drug-selected MDR subline cells KB-V1. hit rate 3.4% among 400,000. Potency, µM (doses to about 46.1 µM), hits mostly cytotoxic. AID 1347076, 2019. KB-V1 MDR cells viability, CellTiter-Glo, 72 h; also: potency is read from the fitted curve at half-maximal effect; nearly all actives have a fitted effect of over 60% in size
#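 qHTS viability screen in drug-selected KB-V1 MDR cells: 72 h compound treatment at 37 degrees C, ATP luminescence end point.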
# Numbers without * were called inactive; i = inactive; ? = inconclusive; . = no result given; [ ] = dose if it differs, or a comment. This is a sample that favours compounds with a hit; in the whole collection about 5.7% have one here. Unless noted, calls follow the shape of the dose curve; as a rule, active = well fitted curve in the direction sought with a large enough effect; inconclusive = small, poorly fitted or top-dose-only effect, or another doubt; inactive = no such curve, though single readings can be large; an effect the other way counts as inactive or inconclusive. Unless noted, % is scaled to controls: 0 for no effect and ±100 for the full control effect.
SMILES,Nrf2 block,PI4K2A block,A549 tox,Giardia killer,KB-3-1 cytotox,KB-V1 cytotox
COc1cccc(C(=O)NCCS(=O)(=O)NCCCc2ccccc2)c1,-2%,-1,2%,-7,i,16µM*
CCc1ccccc1NC(=S)/N=C(\N)Nc1nc(C)c2cc(C)ccc2n1,17%,1,-21%,-20,?,6.5µM*
COC(=O)[C@]12C[C@H](CC(=O)N3CCC(c4ccccc4)CC3)C(=O)N(CCc3ccc(OC)c(OC)c3)C1=C[C@H](C(C)C)O[C@@H]2C1CC1,.,-2,.,.,.,.
CN(C)c1ccc(NC(=O)c2ccc(Cn3cc([N+](=O)[O-])cn3)cc2)cc1,7%,-6,-8%,0,18µM*,i
c1ccc(CNc2nnnn2-c2ccccc2)cc1,?,6,-9%,-2,?,21µM*
CN(Cc1nc(-c2ccncc2)no1)S(=O)(=O)c1ccc(Cl)cc1,-21%,12,0%,-1,i,15µM*
Cc1ccc(-c2cc(C(=O)NNC(=O)c3csc(N4CCOCC4)n3)c3ccccc3n2)cc1,21µM*,-3,-19%,2,i,i
O=C(OC12CCCN(C1)/C(=C/c1cccnc1)C2)c1cccc(F)c1 (stereo not drawn),.,-1,.,.,.,.
CCOC(=O)Cc1csc(N/N=C/c2cccc([N+](=O)[O-])c2)n1,-12%,3,-1%,29,i,i
COC(=O)c1cnc(N2CCN(c3ccc(F)cc3)CC2)c2ccccc12,.,-6,-16%,.,.,.
N#Cc1cccc(NS(=O)(=O)c2ccc3c(c2)CCC(=O)N3)c1,0%,.,2%,.,?,?
CCCCC(NC(C)=O)c1nc2ccccc2n1CCC (stereo not drawn),7%,3,-5%,17,i,21µM*
OC(CN1C=CCc2ccccc21)c1ccc(Cl)cc1Cl (stereo not drawn),.,.,.,.,i,?
Cc1cc(C)nc(NC2=NCC(=O)N2c2cccc(Cl)c2)n1,-1%,7,2%,0,i,21µM*
COC(=O)[C@@]12C[C@@H](CC(=O)NCc3ccccc3)C(=O)N(Cc3cccc4ccccc34)C1=CCC(C)(C)C2,.,-13,.,.,i,?
COc1cccc(-c2cc(C(F)(F)F)nc(N3CCN(c4ccccc4)CC3)n2)c1,4%,2,18%,20,?,16µM*
CC(=O)Nc1ccc(S(=O)(=O)Nc2ccc(C)c(C)c2)cc1,?,.,-1%,.,.,.
COc1ccc(Oc2cccc(Cl)c2CNC(=O)c2ccccc2C(=O)O)cc1,-17%,-1,23%,-24,i,i
CCc1ccc(CCNC(=O)OCCCN2CCC3(CCC(C)CC3)C2=O)cc1 (stereo not drawn),.,-2,.,.,.,.
Cc1nc2cc(C)c(C)cc2s1,8%,-5,2%,-15,i,i
O=C(NC1CCCC1)C1C(c2ccc(C(F)(F)F)cc2)=Nc2ccccc2N1C(=O)c1cc2ccccc2[nH]1 (stereo not drawn),.,1,.,.,?,13µM*
COC(=O)c1ccc(OCC(=O)c2ccc(O)cc2O)cc1,8.2µM*,-2,0%,-2,?,23µM*
CN(CCO)c1nc(N)c(C#N)c(CC#N)c1C#N,6%,10,3%,-13,?,i
Cc1nc2ncccn2c1-c1csc(Nc2ccc(O)cc2)n1,?,-1,-15%,28,15µM*,i
O=C(NC1CCN(Cc2ccccc2)CC1)c1cccc(NS(=O)(=O)c2ccc(Br)cc2)c1,13%,-8,-13%,7,?,i
CCCN1CNc2c(c(=O)[nH]c(=S)n2CCc2cccc(Cl)c2)C1,5%,.,14%,26,.,.
CN1CCc2c(sc3c2C(=O)NC(c2cn(Cc4ccccc4)c4ccccc24)N3)C1 (stereo not drawn),-15%,1,-1%,-7,9.2µM*,15µM*
